# Screening results from PubChem BioAssay.
# Sampled rows, rich in hits. Any-hit rate of the full collection: about 9.3%.
# ELG1 repair inh: inhibitors of ELG1-dependent DNA repair in HEK293T cells; HEK293T ELG1-luciferase reporter, luminescence, 16 h; DNA damage induced by 5-fluorouridine; Potency, µM (doses to about 46.1 µM), inactives show at the highest dose activity change, negative = inhibition, hits mostly inhibitors; 330,000 compounds, 2.3% hits; AID 504467; further: on the % scale 0 is the no-effect control and ±100 the full control effect; nearly all actives have a fitted effect of over 55% in size
#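 DMSO vehicle served as the neutral condition. Each well held 2,000 cells given 5-fluorouridine plus compound; after 16 hr at 37 °C/5% CO2, ONE-Glo was added and luciferase measured 30 min later.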
# SMN2 splice up: enhancers of SMN2 splice variant expression; AID 1458; 210,000 compounds, 2.8% hits; Potency, µM (series often up to 46.1 µM), without a hit: at the top dose activity change, positive = activation, actives largely listed as activators; HEK293 SMN2-luciferase splicing reporter, luminescence, 30-36 h; further: % of control where 0% means no effect; nearly all actives have a fitted effect of over 55% in size
#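 HEK293 cells carry an SMN2 […]–luciferase reporter in which exon 7 inclusion puts luciferase in frame. Cells were plated 10-12 h before compound addition, then incubated 30-36 h at 37C. ONE-Glo luminescence was read; sodium butyrate at 4.5 mM final served as control.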
# ELG1 genotox: inducers of genotoxicity in HEK293T ELG1-luciferase cells; HEK293T ELG1-luciferase reporter, luminescence, 16 h; 330,000 compounds, 1.3% hits; Potency, µM (titrated, usually from 46 µM), for the others: at the top dose activity change, positive = activation, actives largely listed as activators; further: % of control where 0% means no effect; nearly all actives have a fitted effect of over 60% in size
#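 HEK293T cells expressing luciferase-tagged ELG1 were exposed to compound or DMSO vehicle for 16 hr at 37 °C and 5% CO2. Luciferase activity was then measured with ONE-Glo after 30 min at room temperature.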
# FLuc counter: counter-screen for miR-21 project: firefly luciferase inhibitors or activators; P08659; purified FLuc, Km substrates, luminescence inhibition; AID 588342; 360,000 compounds, 6.9% hits; Potency, µM (top dose mostly 57.5 µM), for inactives: at the highest dose activity change, negative = inhibition, usual class: inhibitors;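 further: plate controls were vehicle for no effect and reference inhibitor for full effect; nearly all actives have a fitted effect of over 55% in size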
# Target sequence (P08659 whole entry, looked up): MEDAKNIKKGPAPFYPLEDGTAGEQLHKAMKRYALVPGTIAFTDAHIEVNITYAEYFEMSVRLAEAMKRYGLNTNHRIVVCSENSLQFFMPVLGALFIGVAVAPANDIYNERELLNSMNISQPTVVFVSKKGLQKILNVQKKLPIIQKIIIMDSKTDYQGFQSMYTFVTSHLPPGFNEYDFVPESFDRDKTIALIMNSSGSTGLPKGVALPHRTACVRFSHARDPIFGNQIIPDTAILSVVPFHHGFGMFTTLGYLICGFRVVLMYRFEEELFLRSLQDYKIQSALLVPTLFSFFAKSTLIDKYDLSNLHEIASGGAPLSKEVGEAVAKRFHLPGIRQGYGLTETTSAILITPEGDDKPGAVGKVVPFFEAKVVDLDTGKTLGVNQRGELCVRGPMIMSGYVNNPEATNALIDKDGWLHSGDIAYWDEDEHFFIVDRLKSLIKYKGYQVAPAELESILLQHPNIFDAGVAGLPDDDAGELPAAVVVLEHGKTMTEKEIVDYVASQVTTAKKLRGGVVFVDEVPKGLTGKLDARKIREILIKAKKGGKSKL
#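 Biochemical qHTS of compounds, final roughly 60 µM downward over six points, against 10 nM purified firefly luciferase using Km concentrations of substrates (10 uM D-luciferin, 10 uM ATP) in Tris acetate pH 7.5 buffer; luminescence output.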
# Rab9 promoter act: Rab9 promoter activation. Huh7 Rab9 promoter-luciferase reporter, luminescence, 24 h. Potency, µM (top dose mostly 9.22 µM), for inactives: at the highest dose activation, negative = inhibition, hits mostly activators. 320,000 compounds, 2.8% hits; further: % of control where 0% means no effect; nearly all actives have a fitted effect of over 60% in size
#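 Stable Rab9-luc Huh7, 1500 cells/well, 2 h settle; cmpd in DMSO, 24 h, 37 °C/5% CO2; luciferase reagent 10 min RT; luminescence.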
# NPC1 promoter act: NPC1 promoter activation; Huh7 NPC1 promoter luciferase reporter, 24 h; Potency, µM (highest dose often 9.22 µM), without a hit: at the top dose activation, usual class: activators; 320,000 compounds, 2.4% hits; further: % of control where 0% means no effect; nearly all actives have a fitted effect of over 60% in size
#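 Readout is luciferase luminescence, reflecting NPC1 promoter activation in stably transfected Huh7 cells after 24 h compound exposure at 37 °C in reduced-serum medium with 10% FBS.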
# Active calls of the source: *; ? = inconclusive; · = no result given; [ ] = dose if it differs, or a comment. The call rests on the fitted dose curve; in most records, active means well fitted curve in the direction sought with a large enough effect; inconclusive means small, poorly fitted or top-dose-only effect, or another doubt; inactive means no such curve, though single readings can be large; an effect the other way counts as inactive or inconclusive. Potency means the concentration at half of the fitted maximal effect.
SMILES,ELG1 repair inh,SMN2 splice up,ELG1 genotox,FLuc counter,Rab9 promoter act,NPC1 promoter act
Cc1c(CC(=O)O)c(=O)oc2cc3c(cc12)CCC(C)(C)O3,-5%,·,-1%,3%,-2%,-6%
CCOC(=O)N1CCN(Cc2nc3cc(NC(=O)c4cccs4)ccc3n2C)CC1,1%,·,0%,2%,0%,0%
O=C(Nc1cccnc1)c1cc(F)c(F)cc1Cl,2%,0%,-3%,-1%,-9%,-4%
Cc1ccc(O)c(N=Cc2ccc(C)s2)c1,?,11%,1%,-14%,-1%,-3%
CCN(CC(=O)Nc1ccc(NC(C)=O)cc1)S(=O)(=O)/C=C/c1ccccc1,0%,·,0%,·,·,·
Cc1ccc(OCCCSc2n[nH]c(N)n2)cc1,?,·,12%,?,5%,-2%
O=C(CC1OC(=O)c2ccccc21)c1ccco1 (stereo unspecified),7%,-3%,-5%,-2%,4%,6%
Cc1c(C(=O)NCCc2ccc3c(c2)OCCO3)oc2ccccc12,-18%,-13%,-1%,19µM*,9%,-2%
CC(C)C(=O)Nc1ccc(S(=O)(=O)N2CCC(c3nc4ccccc4[nH]3)CC2)cc1,5.8µM*,·,-4%,10%,-1%,-5%
CC(=O)NS(=O)(=O)c1ccc(NC(=O)COc2cccc3c2OC(C)(C)C3)cc1,-3%,·,0%,4%,-3%,-5%
CCOc1ccc(-c2nnc3ccc(SCC(=O)Nc4nc5ccccc5s4)nn23)cc1,7.3µM*,0%,0%,1%,-1%,0%
COCC(C)n1c(C)cc(C(=O)CSc2ccc(NC(C)=O)cc2)c1C (stereo unspecified),?,-40%,7.9µM*,-19%,?,?
COc1cc(C(=O)Nc2cccc(-c3nc4cc(C)cc(C)c4o3)c2)cc(OC)c1OC,?,-16%,-6%,5.4µM*,-3%,-3%
O=C(CSc1nc(-c2ccccc2)c(-c2ccccc2)o1)Nc1nnc(-c2ccccc2)s1,10%,-13%,0%,2%,-8%,1%
CCOC(=O)c1sc2nc(-c3cccnc3)ccc2c1N,?,·,2.6µM*,0.48µM*,0.5µM*,0.45µM*
CC(C)c1ccc(C(=O)COC(=O)C(O)c2ccccc2)cc1 (stereo unspecified),-1%,·,-2%,·,·,·
Cc1csc(NC(=O)c2ccc(C)o2)n1,?,·,?,15µM*,3.5µM*,?
COc1ccc(-c2ccc(-c3noc(-c4ccc(OC)c(OC)c4)n3)c(OC)n2)cc1,1%,-21%,0%,0%,3%,-2%
CCCCn1nc(NC(=O)c2cccs2)c2cc3ccccc3nc21,?,·,-8%,24µM*,18%,-2%
CN(C)c1ccc(N=Nc2ccc(C(=O)O)cc2)cc1,?,·,-6%,0.24µM*,0.0002µM*,0.013µM*
O=C1NCCCC2c3c(cc(Br)c(O)c3Br)OC12N1CCCCC1 (stereo unspecified),4%,-13%,2%,-1%,-4%,-1%
O=C(Nc1nc(-c2ccccc2)cs1)C1CCCO1 (stereo unspecified),?,?,?,24µM*,26%,?
CC1C(=O)N(Cc2cccc(F)c2)c2ccccc2N1C(=O)c1ccccc1 (stereo unspecified),23µM*,·,-8%,3%,-7%,0%
COc1cccc(N2CCN(C(=O)c3ccc4nc(N5CCC(C)CC5)sc4c3)CC2)c1,?,-25%,?,9.5µM*,?,?
CC1CCN(c2c(NCC3CCC(C(=O)NCc4ccccc4)CC3)c(=O)c2=O)CC1 (stereo unspecified),-21%,2%,-1%,0%,-2%,-2%
SMILES,ELG1 repair inh,SMN2 splice up,ELG1 genotox,FLuc counter,Rab9 promoter act,NPC1 promoter act
O=C(NCCc1ccc(F)cc1)c1cc2ccccc2oc1=O,3%,·,26%,-3%,-1%,-5%
O=C1c2c(O)cc(O)cc2OC(c2ccc(O)c(O)c2)C1O (stereo unspecified),·,?,·,·,-11%[46.1 µM],-5%[46.1 µM]
Cc1nn(-c2ccccc2)c(C)c1C(=O)NCCc1ccc(Cl)cc1,-9%,·,2%,-1%,-1%,0%
COc1cc2ccccc2cc1C(=O)Nc1cc(-c2nc3ccccc3o2)ccc1C,·,-3%,·,-20%,·,·
Cc1cc(C)cc(-n2c(C)cc(/C=N/NC(=O)CSc3ncccn3)c2C)c1,-14%,-19%,-3%,-13%,3%,3%
O=C(Nc1nnc(-c2ccccc2)o1)c1cccc(N2C(=O)CCC2=O)c1,16%,-4%,0%,?,1%,-1%
Cc1cccc(OCCn2c(=O)sc3ccccc32)c1,?,13µM*,?,11µM*,2.8µM*,?
CC1(C)NC(=O)N(CCCCOc2ccc(Br)cc2Cl)C1=O,1%,-7%,7%,-15%,5%,0%
O=C(NC(=O)c1ccccc1)NC1(C(F)(F)F)OCCO1,?,16µM*,?,11µM*,4µM*,2.5µM*
CC(C)n1cc(/C=N/NC(=O)COc2cccc3cccnc23)c2ccccc21,?,·,-5%,2.7µM*,1%,0%
Cc1ccc(N(C)S(=O)(=O)c2ccc3[nH]c(=O)ccc3c2)cc1,·,·,·,8.5µM*,·,·
CC(=O)Nc1ccccc1C(=O)C(=O)Nc1ccc(Cl)cc1,?,22µM*,?,-19%,2.5µM*,2.2µM*
COC(=O)CCC/C=C1/SCC(NC(=O)c2ccccc2)C1=O (stereo unspecified),20%,-13%,17%,?,5%,5%
CCC(Cc1ccccc1)NC(=O)CN(C)S(=O)(=O)c1ccc2c(c1)c(=O)n(C)c(=O)n2C (stereo unspecified),-18%,-3%,-1%,2%,-1%,-4%
Cc1ccc(C(=O)N2CCCC(N3CCN(c4ccccc4F)CC3)C2)s1 (stereo unspecified),2%,·,-13%,3%,7%,1%
COc1ccc2nc(SCC(=O)Nc3ccc4sc(C)nc4c3)c(C#N)cc2c1,?,-22%,-1%,-2%,17%,?
CC1=C(C(=O)N2CCOCC2)C(c2ccc(Br)cc2)NC(=S)N1c1ccccc1 (stereo unspecified),0%,18%,-1%,2%,-3%,-4%
CCN(CC(=O)Nc1ccc2c(c1)OCCO2)C(=O)c1cc(Cl)nc2ccccc12,-2%,·,0%,-3%,-3%,-2%
COc1ccc(C2CC(=O)N(CC(=O)Nc3ccc(C(F)(F)F)cc3)c3ccccc3S2)cc1 (stereo unspecified),·,-13%,·,11µM*,·,·
O=C(CN1C(=O)S/C(=C\c2cccs2)C1=O)Nc1ccc(C(=O)O)c(O)c1,?,·,-1%,24µM*,8%,1%
Cc1nn2c(-c3cccnc3)ccnc2c1-c1ccccc1,12%,17%,4%,11µM*,29%,22%
CCCc1[nH]n(-c2nc3ccccc3s2)c(=O)c1C=NCCN1CCOCC1,?,41%,?,17µM*,16%,18%
